Hit rate of the full screen: of about 48,000 compounds, about 13,000 (27%) showed an effect of 50% or more. The list shows a part of the results.
test system: Wolbachia pipientis; assay: Anti-Wolbachia Cell-Based Screen; type: functional; set-up: scale not given: in the data most compounds retested in dose-response had high values; details: 5 µM

| SMILES | Percent Effect [%] |
| --- | --- |
| Cc1nc(CCCNC(=O)c2c(F)cccc2Br)n[nH]1 | 89.06 |
| O=C(CCCc1ccccc1)N1CCCC(n2cncn2)C1 (centres undefined) | 103 |
| O=C(CN1C(=O)CCC1=O)N1Cc2cncnc2C1 | 12.03 |
| CSc1ccc2cc(CN(C)CCc3cn[nH]c3)c(=O)[nH]c2c1 | 4.017 |
| COc1ccc2[nH]cc(C(=O)N3C[C@@H](O)[C@H](N4CCCC4)C3)c2c1 | 103.4 |
| CC1CN(c2ccc(CNC(=O)NCc3ccoc3)cn2)CCO1 (centres undefined) | 4.131 |
| O=C(C1CCCC1)N1CC(c2nc(Cc3ccccc3)no2)C1 | 3.47 |
| Cc1[nH]c(=O)[nH]c(=O)c1CN1CCCC(CCc2ccc(F)c(F)c2)C1 (centres undefined) | 8.003 |
| Cc1noc(C2CCN(C(=O)c3ccc(N(C)C)nc3)CC2)n1 | -12.04 |
| Cn1ccnc1CN1CCC(F)(F)C2(CCN(c3cnccn3)C2)C1.O=C(O)C(F)(F)F (centres undefined) | 108.4 |
| Cc1cc(CN2CCN(C(=O)C3(C#N)CCCCC3)CC2)on1 | -1.898 |
| CN(Cc1cccc(C(=O)Nc2ccnn2C)c1)CC1(C)COC1 | 30.85 |
| Cn1cc(CCN2CCOC(CNc3cccnn3)C2)cn1 (centres undefined) | 102.6 |
| O=C(O)C(F)(F)F.O=C(c1ccco1)N1C[C@H]2CCCN(CC3CCOCC3)[C@H]2C1 | -19.49 |
| Cc1cccc(C(=O)Nc2cccc3c2CCCC3)n1 | -12.03 |
| O=C(O)CSc1nnc(-c2ccco2)n1-c1ccccc1C(F)(F)F | -16 |
| O=C(NC[C@H]1OC[C@@H]2CCN(Cc3ccco3)C[C@@H]21)c1ccsc1.O=C(O)C(F)(F)F | 14.6 |
| CC(C)Oc1cccc(C(=O)C2CCCN(C(=O)c3ccccn3)C2)c1 (centres undefined) | -12.09 |
| O=C1CCC2(CCN(c3ncc(F)cn3)CC2)N1CCN1CCCC1 | 20.59 |
| CCc1ncc2c(n1)CN(C(=O)CCCc1ccc(OC)cc1)C2 | -1.775 |
| CC(C(N)=O)n1nc(-c2cccs2)cc(N)c1=O (centres undefined) | 54.84 |
| CC(C)NC(=O)C1CN(C(=O)N2CCCC2)CC12CCOCC2 (centres undefined) | -8.761 |

| SMILES | Percent Effect [%] |
| --- | --- |
| Cc1nc(CN(C)c2nc3c(cnn3C(C)(C)C)c(=O)[nH]2)cs1 | 2.09 |
| COCCN1CCO[C@@H]2CN(C(=O)NCc3cccnc3)CC[C@@H]2C1.O=C(O)C(F)(F)F.O=C(O)C(F)(F)F | -7.719 |
| CCn1cc(CN2CCN(C(=O)N3CCOCC3)CC2)cn1 | 3.548 |
| Cc1cnccc1CN1CC[C@@](C)(O)[C@H](Oc2ccccc2)C1 | -3.171 |
| CCn1ncc2c1CN(C(=O)c1cc(C)oc1C)CC2COC.O=C(O)C(F)(F)F (centres undefined) | -2.484 |
| CC(C)N(C(=O)N1CCn2cncc2C1)C(C)C | 10.83 |
| CCN1CCCC1CNC(=O)CCc1cccs1 (centres undefined) | -0.4602 |
| O=C(CSC1CCCC1)N1CCN(c2ccc(-n3cncn3)nn2)CC1 | 20.49 |
| COCCn1ccc(NC(=O)Nc2ccccc2)n1 | 3.766 |
| O=C(O)c1nn(CC2CC2)c2c1CN(S(=O)(=O)c1cccnc1)CC2 | -14.04 |
| COCC(=O)NCc1cccnc1-n1cnc2ccccc21 | 13.4 |
| COc1ccc(-c2nccn2C[C@@H]2CCCN3CCCC[C@H]23)cc1 | -24.08 |
| Cc1cc(N2CCN(Cc3ccc(-c4cc[nH]n4)o3)CC2)cc(C)n1 | 1.091 |
| Cc1cnn(CC2CCCN2C(=O)c2cnc(-c3ccco3)s2)c1 (centres undefined) | 107.8 |
| c1ccc2sc(N3CCOC(Cn4cccn4)C3)nc2c1 (centres undefined) | 4.7 |
| Cc1ccc(-c2nc(C3CCN(C(=O)c4ccn(C)n4)CC3)no2)cn1 | 126.5 |
| Cc1nc(C)c(C(=O)N2CCc3ccc(F)cc3C2C)o1 (centres undefined) | 2.437 |
| CCOCC(C)(C)NC(=O)Nc1cc(F)ccc1OC | -3.533 |
| Cc1nnc(N2C[C@@H](Oc3ccccn3)[C@H]3OCCC[C@H]32)s1.O=C(O)C(F)(F)F.O=C(O)C(F)(F)F | -5.034 |
| O=C(CC1Cn2ncnc2NC1=O)Nc1ccccc1 (centres undefined) | 119.2 |
| Cc1cc(C)n(CCCN(C)C(=O)C2COc3ccccc3C2)n1 (centres undefined) | -47.38 |
| CS(=O)(=O)NC1CCCN(C(=O)NCc2cccnc2)C1 (centres undefined) | -6.706 |

| SMILES | Percent Effect [%] |
| --- | --- |
| COc1ccc(CNC(=O)NC2CCN(c3ccccc3)C2=O)cc1 (centres undefined) | -1.645 |
| CCCC(O)CN1CCC(=O)N(Cc2ccccc2)Cc2ccccc21 (centres undefined) | 123.8 |
| CC(c1cccc(S(N)(=O)=O)c1)N(C)CCOC(C)(C)C (centres undefined) | 105.4 |
| Cn1ccnc1SCCNC(=O)Cn1cnc2ccccc2c1=O | 4.017 |
| Cn1cnc(S(=O)(=O)N2C[C@@H]3CC[C@H](C2)N(Cc2cscn2)C3=O)c1 | -55.67 |
| COCC1c2nnn(CC3CC3)c2CCN1C(=O)c1ccncn1 (centres undefined) | -7.229 |
| O=C(c1ccc(-n2cc(Br)cn2)cc1)N1CCN(c2cnccn2)CC1 | 12.88 |
| Cc1nc(N)ncc1C(=O)N1CCCC(CCc2ccc(F)c(F)c2)C1 (centres undefined) | 95.78 |
| CS(=O)(=O)c1ccc(OCCNCc2ccc(F)cc2)cc1 | -11.24 |
| Cc1n[nH]c(=O)c2c(NC(=O)CN3CCOCC3C)oc(C)c12 (centres undefined) | 12.8 |
| CN(Cc1csc(-c2cccs2)n1)C(=O)CCn1ccc(=O)[nH]c1=O | -14.37 |
| COc1ccccc1OC1(C(=O)O)CCN(c2nc(C)cnc2C)CC1 | -31.32 |
| Cc1cc(CN2CCC(O)(Cn3ccc4ncccc43)CC2)c(C)s1 | 75.84 |
| CC(C)CN(CC(O)c1ccccc1)C(=O)Nc1nccs1 (centres undefined) | 92.63 |
| Cc1ccc(Cl)c(NC(=O)NC2(C)CCOC2)c1 (centres undefined) | -14.51 |
| Cc1nc(C)n(CC(C)C(=O)N2CCC(CN3CCOCC3)CC2)n1 (centres undefined) | -24.3 |
| O=C(O)C(F)(F)F.O=c1ccc2c([nH]1)CCC(NCc1ccc(F)cc1)C2 (centres undefined) | 112.4 |
| CN1CCCC(CCCc2cccnc2)(C(N)=O)C1 (centres undefined) | 112 |
| Cn1ccc(C(=O)N2CCCC(n3cncn3)C2)cc1=O (centres undefined) | 3.949 |
| Cc1ccc(C(C)NC(=O)N2CCN(C(=O)CC(F)(F)F)CC2)o1 (centres undefined) | -14.24 |
